From the supplement of paper PMC6411743
± gives the standard deviation of the averaged measurements. About 5,400 targets were measured; listed, in parts, are those with the largest changes and a random draw of the rest.

Compound: Nc1nc2c(ncn2[C@@H]2O[C@H](COP(=O)(O)OP(=O)(O)OP(=O)(O)O)[C@@H](O)[C@H]2O)c(=O)[nH]1 [guanosine triphosphate]
Experiment: NP40-soluble protein abundance relative to vehicle (solubility fold change) (ratio); higher = more soluble protein in presence of GTP
Procedure: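 Solubility proteome profiling in Jurkat crude lysate. Lysate was treated with Mg-GTP (0.1-10 mM) for 10 min at room temperature and 3 min at 37 °C, then solubilised with 0.8% NP40 and benzonase, followed by ultracentrifugation. Proteins were quantified by TMT10 LC-MS/MS; the value is the NP40-soluble abundance relative to the NP40-processed vehicle, from 3 independent experiments.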

Target: A0A087WYN2|J3KSS7|Q9NZ52|Q9NZ52-4 (UniProt Q9NZ52)
UniProt Q9NZ52, sequence (Q9NZ52 whole entry, one chain of several): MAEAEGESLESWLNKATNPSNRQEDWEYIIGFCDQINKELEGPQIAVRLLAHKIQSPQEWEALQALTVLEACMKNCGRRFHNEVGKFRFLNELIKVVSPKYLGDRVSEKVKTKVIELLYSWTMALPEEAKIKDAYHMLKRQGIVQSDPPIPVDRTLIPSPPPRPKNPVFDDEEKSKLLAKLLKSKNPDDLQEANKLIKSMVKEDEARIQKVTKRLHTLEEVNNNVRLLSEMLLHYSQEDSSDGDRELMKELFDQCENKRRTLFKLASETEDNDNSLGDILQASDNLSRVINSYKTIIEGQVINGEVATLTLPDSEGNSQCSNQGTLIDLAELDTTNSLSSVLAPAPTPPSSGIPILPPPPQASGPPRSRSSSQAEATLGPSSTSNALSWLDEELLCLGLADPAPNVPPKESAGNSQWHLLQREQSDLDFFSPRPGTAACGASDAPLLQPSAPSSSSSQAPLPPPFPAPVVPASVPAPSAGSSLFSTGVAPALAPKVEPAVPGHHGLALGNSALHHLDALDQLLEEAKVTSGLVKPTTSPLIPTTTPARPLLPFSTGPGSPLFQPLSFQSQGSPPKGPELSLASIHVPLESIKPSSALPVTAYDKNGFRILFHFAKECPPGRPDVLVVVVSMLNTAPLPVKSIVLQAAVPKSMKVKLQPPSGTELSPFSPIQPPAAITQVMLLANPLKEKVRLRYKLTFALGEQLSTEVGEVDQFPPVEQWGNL
- NP40-soluble protein abundance (concentration: 0.1mM): 0.909 ± 0.037
- NP40-soluble protein abundance (concentration: 0.5mM): 0.905 ± 0.087
- NP40-soluble protein abundance (concentration: 1mM): 0.957 ± 0.09
- NP40-soluble protein abundance (concentration: 2mM): 0.915 ± 0.13
- NP40-soluble protein abundance (concentration: 4mM): 0.92 ± 0.14
- NP40-soluble protein abundance (concentration: 6mM): 0.94 ± 0.16
- NP40-soluble protein abundance (concentration: 8mM): 0.921 ± 0.08
- NP40-soluble protein abundance (concentration: 10mM): 0.896 ± 0.057

Target: C9J5X1|P08069 (UniProt P08069)
UniProt P08069, sequence (P08069 whole entry, looked up, one chain of several): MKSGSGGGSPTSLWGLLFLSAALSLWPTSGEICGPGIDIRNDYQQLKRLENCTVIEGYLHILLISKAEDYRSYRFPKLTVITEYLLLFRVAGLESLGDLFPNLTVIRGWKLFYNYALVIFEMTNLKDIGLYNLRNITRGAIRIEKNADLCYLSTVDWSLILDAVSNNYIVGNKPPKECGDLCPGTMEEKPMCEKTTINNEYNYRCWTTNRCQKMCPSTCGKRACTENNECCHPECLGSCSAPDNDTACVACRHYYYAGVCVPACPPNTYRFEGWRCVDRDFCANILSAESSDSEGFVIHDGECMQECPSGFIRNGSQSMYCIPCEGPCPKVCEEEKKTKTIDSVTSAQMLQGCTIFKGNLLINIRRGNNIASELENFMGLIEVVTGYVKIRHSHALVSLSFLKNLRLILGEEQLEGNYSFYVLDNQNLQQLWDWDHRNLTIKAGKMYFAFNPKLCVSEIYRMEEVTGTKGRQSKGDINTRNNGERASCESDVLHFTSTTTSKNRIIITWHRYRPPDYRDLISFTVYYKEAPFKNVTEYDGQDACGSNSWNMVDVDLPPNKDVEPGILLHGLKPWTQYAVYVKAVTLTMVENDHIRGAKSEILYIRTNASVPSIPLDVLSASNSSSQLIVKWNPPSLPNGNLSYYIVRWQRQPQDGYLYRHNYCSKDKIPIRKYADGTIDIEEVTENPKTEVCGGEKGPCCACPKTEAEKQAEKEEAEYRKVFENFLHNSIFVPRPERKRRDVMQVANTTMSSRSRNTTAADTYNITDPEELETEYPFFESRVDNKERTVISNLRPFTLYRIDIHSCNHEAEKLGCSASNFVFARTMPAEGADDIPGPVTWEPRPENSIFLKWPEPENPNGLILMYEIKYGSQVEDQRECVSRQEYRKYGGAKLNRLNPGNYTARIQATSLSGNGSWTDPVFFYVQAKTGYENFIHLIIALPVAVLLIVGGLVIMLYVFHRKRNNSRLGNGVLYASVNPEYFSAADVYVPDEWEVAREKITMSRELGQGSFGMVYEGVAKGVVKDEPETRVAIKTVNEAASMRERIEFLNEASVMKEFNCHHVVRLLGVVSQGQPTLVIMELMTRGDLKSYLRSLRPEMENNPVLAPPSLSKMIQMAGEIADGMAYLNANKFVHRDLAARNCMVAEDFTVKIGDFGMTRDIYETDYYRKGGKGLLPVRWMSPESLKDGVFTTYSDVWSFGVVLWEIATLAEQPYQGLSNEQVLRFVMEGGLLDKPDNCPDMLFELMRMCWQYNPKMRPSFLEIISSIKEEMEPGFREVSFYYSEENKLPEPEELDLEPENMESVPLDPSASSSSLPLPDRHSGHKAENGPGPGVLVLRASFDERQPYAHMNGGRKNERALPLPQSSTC
- NP40-soluble protein abundance (concentration: 0.1mM): 1.04 ± 0.13
- NP40-soluble protein abundance (concentration: 0.5mM): 1.04 ± 0.13
- NP40-soluble protein abundance (concentration: 1mM): 1.15 ± 0.11
- NP40-soluble protein abundance (concentration: 2mM): 0.987 ± 0.07
- NP40-soluble protein abundance (concentration: 4mM): 1 ± 0.086
- NP40-soluble protein abundance (concentration: 6mM): 1.05 ± 0.1
- NP40-soluble protein abundance (concentration: 8mM): 1.07 ± 0.14
- NP40-soluble protein abundance (concentration: 10mM): 1.04 ± 0.2

Target: A9IYQ1|Q9NTI5|Q9NTI5-2 (UniProt Q9NTI5)
UniProt Q9NTI5, sequence (Q9NTI5 whole entry, one chain of several): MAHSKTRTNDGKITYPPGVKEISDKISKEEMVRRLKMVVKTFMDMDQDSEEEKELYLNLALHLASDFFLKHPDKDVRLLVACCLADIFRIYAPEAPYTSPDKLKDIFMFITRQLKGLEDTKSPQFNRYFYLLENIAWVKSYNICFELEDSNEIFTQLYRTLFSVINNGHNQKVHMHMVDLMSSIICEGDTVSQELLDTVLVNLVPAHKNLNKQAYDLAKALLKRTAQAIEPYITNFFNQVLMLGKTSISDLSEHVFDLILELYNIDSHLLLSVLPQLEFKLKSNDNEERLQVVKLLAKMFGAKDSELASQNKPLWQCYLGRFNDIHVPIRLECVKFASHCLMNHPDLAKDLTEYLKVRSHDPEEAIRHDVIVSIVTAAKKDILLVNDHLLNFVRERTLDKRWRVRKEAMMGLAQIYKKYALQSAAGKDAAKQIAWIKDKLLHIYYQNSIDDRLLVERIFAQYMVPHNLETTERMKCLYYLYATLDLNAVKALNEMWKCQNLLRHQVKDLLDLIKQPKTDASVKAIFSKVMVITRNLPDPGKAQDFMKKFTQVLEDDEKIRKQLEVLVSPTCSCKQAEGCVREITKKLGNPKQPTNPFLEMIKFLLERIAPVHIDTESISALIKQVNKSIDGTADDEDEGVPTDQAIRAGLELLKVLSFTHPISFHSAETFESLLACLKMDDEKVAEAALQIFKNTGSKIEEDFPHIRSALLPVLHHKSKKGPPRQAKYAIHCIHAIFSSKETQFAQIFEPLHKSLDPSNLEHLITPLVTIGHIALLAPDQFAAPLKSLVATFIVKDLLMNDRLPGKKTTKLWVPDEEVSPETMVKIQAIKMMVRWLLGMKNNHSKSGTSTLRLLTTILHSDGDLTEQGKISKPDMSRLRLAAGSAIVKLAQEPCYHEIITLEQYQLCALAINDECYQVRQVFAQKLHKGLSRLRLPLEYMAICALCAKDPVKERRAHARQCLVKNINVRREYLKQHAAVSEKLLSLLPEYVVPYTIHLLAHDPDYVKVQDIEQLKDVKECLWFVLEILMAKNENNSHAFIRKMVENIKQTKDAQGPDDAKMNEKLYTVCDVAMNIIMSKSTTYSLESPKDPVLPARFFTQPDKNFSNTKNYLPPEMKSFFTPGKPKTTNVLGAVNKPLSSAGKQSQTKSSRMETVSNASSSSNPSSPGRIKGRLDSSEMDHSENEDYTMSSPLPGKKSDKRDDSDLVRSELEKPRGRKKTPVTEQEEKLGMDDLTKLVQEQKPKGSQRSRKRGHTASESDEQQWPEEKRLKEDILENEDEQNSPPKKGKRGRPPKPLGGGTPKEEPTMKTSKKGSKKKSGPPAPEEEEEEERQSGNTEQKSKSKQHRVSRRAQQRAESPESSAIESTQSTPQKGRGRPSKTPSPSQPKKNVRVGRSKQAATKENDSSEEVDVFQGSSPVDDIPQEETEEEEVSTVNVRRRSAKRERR
- NP40-soluble protein abundance (concentration: 0.1mM): 1.01 ± 0.015
- NP40-soluble protein abundance (concentration: 0.5mM): 1.03 ± 0.024
- NP40-soluble protein abundance (concentration: 1mM): 1.01 ± 0.015
- NP40-soluble protein abundance (concentration: 2mM): 0.995 ± 0.036
- NP40-soluble protein abundance (concentration: 4mM): 1.01 ± 0.035
- NP40-soluble protein abundance (concentration: 6mM): 1.01 ± 0.052
- NP40-soluble protein abundance (concentration: 8mM): 1.02 ± 0.08
- NP40-soluble protein abundance (concentration: 10mM): 0.992 ± 0.041

Target: A0A0C4DFU2|P04179|P04179-4 (UniProt P04179)
UniProt P04179, sequence (P04179 whole entry, one chain of several): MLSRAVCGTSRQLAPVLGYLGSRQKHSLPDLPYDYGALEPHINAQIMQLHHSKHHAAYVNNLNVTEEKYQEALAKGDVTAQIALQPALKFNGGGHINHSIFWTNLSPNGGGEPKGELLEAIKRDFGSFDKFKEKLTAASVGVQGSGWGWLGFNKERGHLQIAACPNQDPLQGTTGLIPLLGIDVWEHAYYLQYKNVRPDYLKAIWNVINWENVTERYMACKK
- NP40-soluble protein abundance (concentration: 0.1mM): 0.85 ± 0.056
- NP40-soluble protein abundance (concentration: 0.5mM): 0.843 ± 0.071
- NP40-soluble protein abundance (concentration: 1mM): 0.851 ± 0.071
- NP40-soluble protein abundance (concentration: 2mM): 0.839 ± 0.043
- NP40-soluble protein abundance (concentration: 4mM): 0.814 ± 0.045
- NP40-soluble protein abundance (concentration: 6mM): 0.823 ± 0.052
- NP40-soluble protein abundance (concentration: 8mM): 0.734 ± 0.073
- NP40-soluble protein abundance (concentration: 10mM): 0.776 ± 0.07

Target: B4E1Q4|O14730|O14730-2 (UniProt O14730)
UniProt O14730, sequence (O14730 whole entry, one chain of several): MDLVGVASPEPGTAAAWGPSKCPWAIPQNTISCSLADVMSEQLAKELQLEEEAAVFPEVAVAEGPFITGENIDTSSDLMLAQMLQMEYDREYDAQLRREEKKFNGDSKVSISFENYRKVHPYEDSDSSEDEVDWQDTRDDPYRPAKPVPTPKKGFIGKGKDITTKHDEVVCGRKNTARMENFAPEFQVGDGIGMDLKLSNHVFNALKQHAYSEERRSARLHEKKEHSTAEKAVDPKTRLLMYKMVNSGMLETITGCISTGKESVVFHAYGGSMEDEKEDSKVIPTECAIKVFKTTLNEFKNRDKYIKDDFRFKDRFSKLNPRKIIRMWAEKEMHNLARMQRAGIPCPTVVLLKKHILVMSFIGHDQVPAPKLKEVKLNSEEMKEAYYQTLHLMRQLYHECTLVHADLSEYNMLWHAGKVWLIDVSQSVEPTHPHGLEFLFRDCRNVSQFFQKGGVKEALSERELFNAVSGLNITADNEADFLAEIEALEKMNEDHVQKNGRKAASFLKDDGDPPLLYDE
- NP40-soluble protein abundance (concentration: 0.1mM): 0.965 ± 0.1
- NP40-soluble protein abundance (concentration: 0.5mM): 1.03 ± 0.063
- NP40-soluble protein abundance (concentration: 1mM): 0.949 ± 0.081
- NP40-soluble protein abundance (concentration: 2mM): 0.921 ± 0.073
- NP40-soluble protein abundance (concentration: 4mM): 0.806 ± 0.037
- NP40-soluble protein abundance (concentration: 6mM): 0.77 ± 0.041
- NP40-soluble protein abundance (concentration: 8mM): 0.747 ± 0.08
- NP40-soluble protein abundance (concentration: 10mM): 0.704 ± 0.041
